Measured values as given in ChEMBL document CHEMBL3433997, “St. Jude Leishmania screening dataset” (2016).

Experiments:
Format in all cases: functional
[1] = molecular target: Solute carrier family 2, facilitated glucose transporter member 1 (Homo sapiens) (UniProt P11166); assay: ST_JUDE_LEISH: Cytotoxicity at 2uM final concentration against transgenic Leishmania Mexicana promastigotes LmGLUT1 that are glucose transport deficient and complemented with the human glucose transporter GLUT1. Activity is measured by DNA content using SYBR green in vitro
Solute carrier family 2, facilitated glucose transporter member 1 (Homo sapiens), sequence (P11166 whole entry): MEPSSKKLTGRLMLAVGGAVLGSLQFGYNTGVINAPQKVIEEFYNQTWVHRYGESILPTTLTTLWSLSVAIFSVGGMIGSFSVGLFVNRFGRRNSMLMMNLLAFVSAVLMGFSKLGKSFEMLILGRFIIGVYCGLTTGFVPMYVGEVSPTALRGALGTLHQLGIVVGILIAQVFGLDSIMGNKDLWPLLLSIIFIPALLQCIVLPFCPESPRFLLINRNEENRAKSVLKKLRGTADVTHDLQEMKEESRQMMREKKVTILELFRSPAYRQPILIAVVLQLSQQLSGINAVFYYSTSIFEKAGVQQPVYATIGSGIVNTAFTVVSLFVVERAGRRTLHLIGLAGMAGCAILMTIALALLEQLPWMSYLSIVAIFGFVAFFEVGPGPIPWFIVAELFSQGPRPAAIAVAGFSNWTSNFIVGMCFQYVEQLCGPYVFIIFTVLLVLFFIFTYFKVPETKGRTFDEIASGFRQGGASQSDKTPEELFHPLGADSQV

[2] = molecular target: Hexose transporter 1 (Plasmodium falciparum) (UniProt O97467); assay: ST_JUDE_LEISH: Cytotoxicity at 2uM final concentration against transgenic Leishmania Mexicana promastigotes LmPfHT that are glucose transport deficient and complemented with the Plasmodium falciparum hexose transporter. Activity is measured by DNA content using SYBR green in vitro
[3] = molecular target: Glucose transporter (Leishmania mexicana) (UniProt O61059); assay: ST_JUDE_LEISH: Cytotoxicity at 2uM final concentration against transgenic Leishmania Mexicana promastigotes LmGT2 that are glucose transport deficient and complemented with the L. Mexicana glucose transporter 2. Activity is measured by DNA content using SYBR green in vitro

| Compound | inhibition [1] [%] | inhibition [2] [%] | inhibition [3] [%] |
| --- | --- | --- | --- |
| CCOc1ccc(OCCCON2C(=N)N=C(N)NC2(C)C)cc1 | 1.93 | 0.06 | 0.05 |
| COc1cc2c(c(Cl)c1OC)CCN(Cc1ccccc1)CC2c1ccc(C(N)=O)cc1 (configuration not stated) | 2.24 | 1.77 | 1.62 |
| O=C(NC1CCN(CCCc2ccccc2)CC1)c1ccc(-c2cccc(C(F)(F)F)c2)s1 | 1.95 | 1.23 | 3.77 |
| CC(C)CCNC(=O)c1cnc2c(O)cccc2c1Nc1cccc(NC(=O)c2ccc(F)cc2)c1 | 4.52 | 7.98 | 0.01 |
| CC(NC(=O)c1ccc(O)c(-c2ccc(Cl)c(Cl)c2)c1)C(=O)NCCN1CCCC1 (configuration not stated) | 7.43 | 6.16 | 4.25 |
| COc1cc(NC(=O)Nc2cccc3ccccc23)c(OC)cc1Cl | 5.02 | 5.78 | 3.81 |
| O=C(Nc1ccccc1)Nc1cccc(-c2ccc(-c3nc4cc(C(F)(F)F)ccc4[nH]3)cc2)c1 | 4.43 | 4.53 | 5.45 |
| CCc1c(CCNCCCCCNCCc2ccc(OC)c(OC)c2CC)ccc(OC)c1OC | 3.35 | 5.75 | 4.72 |
| CCn1c(Sc2ccc(C#N)c([N+](=O)[O-])c2)nnc1-c1ccc(OC)cc1 | 2.25 | 4.95 | 2.61 |
| COc1cc(Nc2nccc(N3CCC(NC(=O)c4cccc(C#N)c4)C3)n2)cc(OC)c1OC (configuration not stated) | 1.3 | 1.35 | 0.79 |
| CC(C)(C)c1ccc(CNC(=O)c2cc(CNC3CCNC3)ccc2O)cc1 (configuration not stated) | 1.88 | 0.79 | 0.53 |
| Fc1ccccc1COc1ccc(Nc2ncnc3ccc(-c4nnc(C(F)(F)F)o4)cc23)cc1Cl | 6.41 | 5.31 | 2.13 |
| COc1cccc(CNC[C@@H](O)[C@H](Cc2ccccc2)NC(=O)c2cc(N3CCCC3=O)c3[nH]cc(C(C)C)c3c2)c1 | 1.26 | 2.02 | 2.36 |
| Cc1cccc(C)c1CNc1ccnc2cc(Br)ccc12 | 9.73 | 8.34 | 5.92 |
| CCOc1cc(C(=O)Nc2ccc(-c3nc4ccccc4[nH]3)cc2)cc(OCC)c1OCC | 7.99 | 5.32 | 2.55 |
| c1cncc(CNc2ncc(-c3ccsc3)c(-c3nccs3)n2)c1 | 5.96 | 8.95 | 7.02 |
| Cc1noc(-c2ccc(N3CCC(C(=O)N4CCN(C(C)C)CC4)CC3)cc2)n1 | 1.72 | 2.07 | 2 |
| CC(C)COc1ccc(C(O)C(CN2CCCCC2)c2ccccc2)cc1 (configuration not stated) | 5.44 | 1.93 | 3.27 |
| Cc1cccc2nc(-c3ccc(-c4ccc(CN5CCCC(O)C5)cc4)cc3)[nH]c12 (configuration not stated) | 25.8 | 30.8 | 19.8 |
| COc1cccc(CN2CCCN(Cc3cccc(NC(=O)c4ccc(Cl)c(Cl)c4)c3)CC2)c1 | 4.43 | -0.94 | 2.19 |
| Cc1cccc2nc(-c3ccc(-c4cccc(NC(=O)Nc5ccsc5)c4)s3)[nH]c12 | 0.98 | 2.82 | 1.03 |
| COC(=O)C1=C(C)NC2=C(C(=O)CC(c3ccc(OC)c(OC)c3)C2)C1c1cccc(O)c1 (configuration not stated) | 3.8 | 3.84 | 3.82 |
| CCNc1cc(C(=O)NC(Cc2ccccc2)C(O)CNC2CCSCC2)cc(N2CCCC2=O)c1 (configuration not stated) | 3.69 | 3.13 | 4 |
| O=S(=O)(NCCN1CCCC1)c1cccc(-c2ccc(CNCc3ccsc3)cc2)c1 | 2.71 | 1.13 | 3.02 |
| O=S(=O)(Nc1cccc(CCN2CCC(N3CCCCC3)CC2)c1)c1ccc(Oc2ccccc2)nc1 | 3.37 | 4.85 | 5.38 |

| Compound | inhibition [1] [%] | inhibition [2] [%] | inhibition [3] [%] |
| --- | --- | --- | --- |
| Cc1cccc(C)c1CNc1ccnc2ccccc12 | 1.11 | 2.91 | 6.9 |
| Oc1c(C(Nc2ccccn2)c2ccc(Cl)cc2Cl)ccc2cccnc12 (configuration not stated) | 3.22 | 5.81 | 0.74 |
| O=C(NCCNc1ccnc2cc(Cl)ccc12)c1ccccc1F | -1.91 | 1.06 | -0.19 |
| Cc1cc(Nc2ccc(Oc3ccc(Cl)cc3)cc2)nc(N)n1 | 3.89 | 5.01 | 2.92 |
| CC(C)(CNC(=O)[C@@H]1CCCN(Cc2ccc(Cl)cc2)C1)c1nc(-c2ccc(Cl)c(O)c2)c(-c2ccncc2)[nH]1 | -1.45 | 0.41 | 0.77 |
| OC(c1ccc(Cl)cc1)(c1ccc(Cl)cc1)C(c1ccc(Cl)cc1)n1ccnc1 (configuration not stated) | 8.37 | 4.21 | 2.69 |
| O=S(=O)(NCCN1CCCC1)c1ccc(-c2cccc(CNCc3ccc(F)cc3)c2)s1 | 6.73 | 2.44 | -1.98 |
| CCOC(=O)CCCc1cc(NC2CCN(C)CC2)nc(Nc2ccc(C)cc2)n1 | -2.45 | 0.71 | -2.59 |
| COc1ccccc1C1CC(c2ccc(C)cc2)=NN1C(=O)c1ccccc1 (configuration not stated) | 8.25 | 8.06 | 5.66 |
| Cc1cc(C)c(CON2C(=N)N=C(N)NC2(C)C)cc1C | -0.51 | -0.15 | -0.63 |
| C[C@@H](COc1ccccc1)NCC(O)c1ccc([N+](=O)[O-])c(OCc2ccccc2)c1 (some centres not stated) | 0.54 | 0.96 | 0.1 |
| CCOc1ccc(CCC(=O)O)cc1OCC | 2.83 | 3.36 | 2.88 |
| COc1ccc2nccc([C@@H](O)CN3CCC(NCCOc4ccccc4C#N)CC3)c2c1 | 4.87 | 2.43 | 6.46 |
| COC(=O)c1cccc(CNCc2ccc(-c3cccc(-c4nc5ccccc5[nH]4)c3)cc2)c1 | -2.56 | -1.88 | 0 |
| O=C(Nc1ccc(C(F)(F)F)cc1)c1ccc(S(=O)(=O)NC2CCCN(CC3CCCCC3)C2)cc1 (configuration not stated) | 6.6 | 4.53 | 4.45 |
| O=C(/C=C/c1ccc(Cl)c(Cl)c1)NCCCCCN1CCCN(C(=O)Nc2cccc(C(F)(F)F)c2)CC1 | 3.99 | 2.84 | 3.62 |
| Cc1ccc(Cn2c(N3CCC(C(=O)NCc4ccccn4)CC3)nc3ccccc32)cc1 | 4.09 | 4.68 | 7.97 |
| COc1cc(C(=O)Nc2cccc(-c3nc4ccccc4[nH]3)c2)cc(OC)c1OC | 4.34 | 1.94 | -3.56 |
| O=C(O)C[C@H](NC(=O)CCCNC(=O)c1cccc(-c2ccc(Cl)c(Cl)c2)c1)C(=O)O | -1.37 | 0.62 | 1.4 |
| CCNc1cc(C(=O)N[C@@H](Cc2ccccc2)[C@H](O)CNCCc2ccccc2)cc(N2CCCCS2(=O)=O)c1 | -0.52 | -0.67 | -3.28 |
| CC(=O)N(C)C1CCN(Cc2ccc(-c3cccc(-c4nc5cc(F)ccc5[nH]4)c3)cc2)C1 (configuration not stated) | 1.27 | -0.26 | 1.68 |
| Cc1cccc2nc(-c3ccc(-c4cccc(CNCC5CCCO5)c4)cc3)[nH]c12 (configuration not stated) | 12.7 | 10.1 | 8.96 |
| C=CCOc1ccc2ccccc2c1CNCCCCCCNCc1c(OCC=C)ccc2ccccc12 | 4.33 | 5.37 | 1.05 |
| CCCCc1cc(Cc2cnc(N)nc2N)cc(OC)c1OC | 3.17 | 2.41 | 0.98 |
| O=C(Nc1cccc(-c2ccc(CN3CCCC3)cc2)c1)c1cccc(Cl)c1 | -0.6 | 0.05 | 0.25 |

| Compound | inhibition [1] [%] | inhibition [2] [%] | inhibition [3] [%] |
| --- | --- | --- | --- |
| O=S(=O)(c1ccc(OCc2ccc(Cl)cc2)cc1)c1cc2c(cc1O)CCN(C1CCC1)CC2 | 2.05 | 1.15 | 1.15 |
| O=C(CCC1CCCCC1)NCCNc1cccc2ccccc12 | -0.06 | -0.34 | -3.97 |
| CCOC(=O)c1nc(-c2cc(Cl)nc(Cl)c2)[nH]c1NC(=S)NCc1ccc(NS(C)(=O)=O)cc1 | -2.02 | -1.98 | -1.67 |
| CCOc1cc(C=NNc2nc(C)cc(-n3nc(C)cc3C)n2)ccc1O | 1.32 | -0.22 | 3.45 |
| OCC1CCN(Cc2cccc(-c3ccc(-c4nc5cc(C(F)(F)F)ccc5[nH]4)s3)c2)CC1 | 4.2 | 4.88 | 3.14 |
| CCN(CC)CCCC(C)Nc1ccnc2cc(Cl)ccc12 (configuration not stated) | 1.44 | 1.5 | 1.51 |
| NCCCNc1nc(Nc2cccc(C(N)=O)c2)c2c(=O)[nH]ccc2n1 | -0.41 | 1.23 | 0.77 |
| CC(O)C1CCCCN1C(=O)c1cccc(-c2cccc(-c3nc4cc(F)ccc4[nH]3)c2)c1 (configuration not stated) | 3.45 | 3.21 | 1.62 |
| O=C(NCCCCN1CCC(c2ccc(C(F)(F)F)cc2C(F)(F)F)CC1)c1ccc(NC(=O)c2ccc(Cl)cc2)cc1 | 0.67 | 3.98 | -1.54 |
| c1cc(Nc2nccc(-c3cnn4ncccc34)n2)cc(-c2cnco2)c1 | 35.9 | 45.8 | 63.1 |
| CCN(CCCN1CCCCC1)c1cc(C)nc(Nc2cccc(C(F)(F)F)c2)n1 | -5.65 | 2.63 | 11 |
| COC(=O)c1cccc(NC(=O)NC2CCN(c3ccnc(Nc4cc(OC)c(OC)c(OC)c4)n3)C2)c1 (configuration not stated) | 10.5 | 6.39 | 8.79 |
| O=C(/C=C/c1ccc([N+](=O)[O-])cc1)N1CCC(NS(=O)(=O)c2ccc(Br)cc2)CC1 | -0.08 | 1.13 | 1.17 |
| Cc1sc(CNCCCNc2cc(=O)c3ccccc3[nH]2)cc1Br | 0.99 | 0.97 | 0.93 |
| CC(=O)c1ccc(-c2ccccc2)s1 | 2.16 | 3.72 | 1.61 |
| O=C(Nc1ccc(F)cc1)c1cnc(N2CCN(c3ccncc3)CC2)c(Cl)c1 | 16 | 10.4 | 3.86 |
| CCCCCCCCNCC(O)c1cc(-c2ccc(Cl)cc2)nc2cc(C)ccc12 (configuration not stated) | 3.01 | -0.38 | -1.09 |
| COc1ccc(-c2cc(Nc3nc(-c4cccc(Cl)c4)nc4ccccc34)ccn2)cc1 | 1.11 | 0.61 | -0.05 |
| CCN(CC)C(=O)C1CCCN(C(=O)Nc2cc(C(F)(F)F)cc(C(F)(F)F)c2)C1 (configuration not stated) | 0.66 | 0.55 | -2.05 |
| Cc1cc(=NN=Cc2ccccc2Cl)c2ccccc2[nH]1 | 8.12 | 8.36 | 5.86 |
| CCC1CN2CCc3c([nH]c4ccccc34)[C@@H]2C[C@@H]1CC1NCCc2cc(OC)c(OC)cc21 (some centres not stated) | -0.82 | -1.25 | -1.42 |
| CCCCOc1ccc(-n2c(Nc3ccccc3)nc3cc(S(N)(=O)=O)ccc32)cc1 | 11.4 | 8.64 | 7.09 |
| Brc1ccc(C=NNc2nc3ccccc3[nH]2)cc1 | 6.61 | 4.26 | 2.59 |
| CCCNCc1ccc(-c2ccc(CN(CCOC)C(=O)/C=C/c3ccccc3C)cc2)nc1 | 9.67 | 6.69 | 6.86 |
